According to PubChem BioAssay (Tox21):
Records with an inconclusive call do not appear. Where a call stands in place of a potency, no number is given. Active and inactive are the calls of the source. Unless noted, calls come from the whole dose curve; as a rule, active = well fitted curve in the direction sought with a large enough effect in the repeat runs; inconclusive = weak or mixed curves; inactive = no such curve, though single readings can be large; an effect the other way counts as inactive or inconclusive.

What was measured:
[1] = target: Luciferin 4-monooxygenase (Photinus pyralis) (UniProt P08659); assay: qHTS assay to identify small molecule inhibitors of firefly luciferase (AID 1224835); note: nearly all actives have a fitted effect of over 25% in size; note: potency is the fitted concentration of half-maximal effect
How it was run: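 Inhibition of purified Photinus luciferase is measured by luminescence. Substrate levels (D-luciferin, ATP) sit at their KM values. Each compound is tested in a concentration series.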

[2] = qHTS assay to identify small molecule agonists of the constitutive androstane receptor (CAR) signaling pathway - cell viability counter screen (AID 1224836); note: nearly all actives have a fitted effect of over 45% in size; note: potency is the fitted concentration of half-maximal effect
How it was run: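 Viability read-out: CellTiter-Fluor fluorescence after 23 h compound exposure at 37 C/5% CO2 in double-stable HepG2-CYP2B6-hCAR cells, with PK11195 present at 0.75 uM final; compounds tested in 15-point titration.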

[3] = qHTS assay to identify small molecule antagonists of the constitutive androstane receptor (CAR) signaling pathway - cell viability counter screen (AID 1224837); note: nearly all actives have a fitted effect of over 45% in size; note: potency is the fitted concentration of half-maximal effect
How it was run: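 In quantitative HTS format, compounds at 15 concentrations were applied to HepG2 cells double-transfected with hCAR and CYP2B6-2.2kb under 50 nM CITCO stimulation; live-cell protease activity was read after 23 hr via CellTiter-Fluor.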

[4] = qHTS assay to identify small molecule antagonists of the estrogen related receptor signaling pathway with the pleiotropic PPARgamma coactivator (PGC) from Tox21 10K library - cell viability counter screen (AID 1224840; active = well fitted cell-killing curve with a large enough effect in the repeat runs, not every such curve was filed as active; note: nearly all actives have a fitted effect of over 40% in size; note: potency is the fitted concentration of half-maximal effect)
How it was run: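 Viability counter screen, PGC/ERR cells: 17.5 h compound exposure at 37 C, CellTiter-Fluor fluorescence endpoint.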

[5] = target: Thyrotropin receptor (Homo sapiens) (UniProt P16473); assay: qHTS assay to identify small molecule agonists of the thyroid stimulating hormone receptor (TSHR) signaling pathway (AID 1224843; calls by dose curve; note: nearly all actives have a fitted effect of over 45% in size)
How it was run: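 Agonist activity read as cAMP rise via d2/cryptate HTRF competition, 1 h room-temperature detection, in HEK293 cells expressing TSHR. Fifteen-point titrations, each run in triplicate, with a 30 min room-temperature incubation beforehand.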

[6] = target: Nuclear receptor subfamily 1 group I member 3 (Homo sapiens) (UniProt Q14994); assay: qHTS assay to identify small molecule antagonists of the constitutive androstane receptor (CAR) signaling pathway (AID 1224838); note: nearly all actives have a fitted effect of over 40% in size; note: potency is the fitted concentration of half-maximal effect
How it was run: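 CITCO-stimulated (50 nM final) HepG2 cells stably transfected with hCAR and CYP2B6-2.2kb luciferase were exposed to compounds at 15 concentrations for 24 h at 37 C/5% CO2. A luciferase reagent was added and luminescence recorded after 30 min.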

[7] = target: Nuclear receptor subfamily 1 group I member 3 (Homo sapiens) (UniProt Q14994); assay: qHTS assay to identify small molecule agonists of the constitutive androstane receptor (CAR) signaling pathway (AID 1224839); note: nearly all actives have a fitted effect of over 15% in size; note: potency is the fitted concentration of half-maximal effect
How it was run: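 Luminescence read-out (ONE-Glo, 30 min, room temperature) from double-stable HepG2-CYP2B6-hCAR cells exposed 24 h to 15-point compound series in presence of 0.75 uM PK11195 final.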

[8] = qHTS assay to identify small molecule agonists of the estrogen related receptor signaling pathway with the pleiotropic PPARgamma coactivator (PGC) from Tox21 10K library (AID 1224842); note: nearly all actives have a fitted effect of over 15% in size
How it was run: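 Luminescence from One-Glo (30 min, room temperature) measured after PGC/ERR cells had 18 h at 37 C with pinned compound (23 nL in DMSO). Cells had been seeded at 2,000 per well and pre-incubated 6 h.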

[9] = qHTS assay to identify small molecule antagonists of the estrogen related receptor signaling pathway with the pleiotropic PPARgamma coactivator (PGC) from Tox21 10K library (AID 1224841; call rule not given here; note: actives are mostly falling curves and most rising ones were filed inactive; nearly all actives have a fitted effect of over 50% in size; note: potency is the fitted concentration of half-maximal effect)
How it was run: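 In the PGC/ERR line, DMSO solutions of test chemicals are pin-delivered to 2,000 cells/well six hours after dispensing. Following eighteen hours' incubation, One-Glo reagent is added and luminescence recorded.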

[10] = qHTS assay to identify small molecule agonists of the hypoxia (HIF-1) signaling pathway - cell viability counter screen (AID 1224844; calls by dose curve; note: nearly all actives have a fitted effect of over 50% in size; note: potency is the fitted concentration of half-maximal effect)
How it was run: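 Same wells as the HIF-1 reporter screen; ME-180 cells carrying HRE-bla, 17 hr treatment at 37C; CellTiter-Glo luminescence read after 30 min at room temperature.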

Sequence of Thyrotropin receptor (Homo sapiens) (P16473 whole entry, looked up): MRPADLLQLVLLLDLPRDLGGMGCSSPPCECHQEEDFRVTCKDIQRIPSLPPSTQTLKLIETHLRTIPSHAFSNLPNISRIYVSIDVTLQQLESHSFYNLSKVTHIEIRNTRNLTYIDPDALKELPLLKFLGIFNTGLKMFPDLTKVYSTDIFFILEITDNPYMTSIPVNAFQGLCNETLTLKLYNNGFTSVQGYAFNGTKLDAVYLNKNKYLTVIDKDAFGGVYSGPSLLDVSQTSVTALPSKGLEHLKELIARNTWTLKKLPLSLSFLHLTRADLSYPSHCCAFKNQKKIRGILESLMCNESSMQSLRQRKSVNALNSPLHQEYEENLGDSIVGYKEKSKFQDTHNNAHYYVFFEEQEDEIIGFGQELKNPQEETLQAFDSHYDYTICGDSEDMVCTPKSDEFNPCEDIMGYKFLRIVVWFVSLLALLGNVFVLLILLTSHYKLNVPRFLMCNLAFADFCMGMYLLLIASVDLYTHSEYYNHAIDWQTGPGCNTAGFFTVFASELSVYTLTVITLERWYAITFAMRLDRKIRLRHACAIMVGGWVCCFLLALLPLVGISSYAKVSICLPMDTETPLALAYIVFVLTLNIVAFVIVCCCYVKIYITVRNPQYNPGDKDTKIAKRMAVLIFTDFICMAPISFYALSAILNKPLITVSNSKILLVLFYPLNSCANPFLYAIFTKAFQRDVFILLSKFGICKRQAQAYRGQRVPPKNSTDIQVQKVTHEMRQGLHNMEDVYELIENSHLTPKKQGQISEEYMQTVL
Sequence of Nuclear receptor subfamily 1 group I member 3 (Homo sapiens) (Q14994 whole entry, looked up): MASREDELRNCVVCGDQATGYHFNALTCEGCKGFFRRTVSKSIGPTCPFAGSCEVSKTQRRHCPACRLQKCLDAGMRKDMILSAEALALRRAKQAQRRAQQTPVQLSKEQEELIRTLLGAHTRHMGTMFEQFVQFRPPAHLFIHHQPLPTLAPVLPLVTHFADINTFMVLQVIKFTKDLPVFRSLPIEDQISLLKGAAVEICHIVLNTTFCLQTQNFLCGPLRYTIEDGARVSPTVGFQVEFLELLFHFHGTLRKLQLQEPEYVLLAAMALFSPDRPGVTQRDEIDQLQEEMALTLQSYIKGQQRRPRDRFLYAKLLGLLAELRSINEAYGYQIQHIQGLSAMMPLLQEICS
Sequence of Luciferin 4-monooxygenase (Photinus pyralis) (P08659 whole entry, looked up): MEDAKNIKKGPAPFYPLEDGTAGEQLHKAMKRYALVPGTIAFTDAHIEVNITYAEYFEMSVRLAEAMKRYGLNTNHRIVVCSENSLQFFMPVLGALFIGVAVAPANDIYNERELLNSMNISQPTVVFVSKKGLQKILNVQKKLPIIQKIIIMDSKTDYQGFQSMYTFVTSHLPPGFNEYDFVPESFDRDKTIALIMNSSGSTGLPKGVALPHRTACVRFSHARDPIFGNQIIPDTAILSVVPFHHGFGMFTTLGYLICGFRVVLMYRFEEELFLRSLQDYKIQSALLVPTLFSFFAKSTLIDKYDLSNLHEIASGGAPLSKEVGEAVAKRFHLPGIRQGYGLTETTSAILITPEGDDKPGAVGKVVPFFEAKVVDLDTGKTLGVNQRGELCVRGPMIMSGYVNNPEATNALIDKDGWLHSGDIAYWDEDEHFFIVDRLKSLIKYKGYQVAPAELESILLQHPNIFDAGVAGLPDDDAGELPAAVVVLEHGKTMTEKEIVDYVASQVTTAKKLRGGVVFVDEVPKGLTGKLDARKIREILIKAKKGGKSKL

Row | SMILES | Potency [1] | Potency [2] | Potency [3] | Potency [4] | Potency [5] | Potency [6] | Potency [7] | Potency [8] | Potency [9] | Potency [10]
1 | CCN(CC)C(=S)[S-].CCN(CC)C(=S)[S-].[Zn+2] | 35.3 µM (active) | 3.04 µM (active) | 1.36 µM (active) | 2.41 µM (active) | inactive | – | – | – | – | –
2 | O=C1NCN(c2ccccc2)C12CCN(CC1COc3ccccc3O1)CC2 (stereo unspecified) | inactive | inactive | – | inactive | inactive | inactive | inactive | inactive | – | –
3 | COc1cccc(C(=O)CCN[C@@H](C)[C@H](O)c2ccccc2)c1 | inactive | inactive | – | inactive | inactive | – | inactive | inactive | inactive | –
4 | FC(Cl)(Cl)Cl | inactive | inactive | inactive | inactive | inactive | – | – | – | – | inactive
5 | SCc1ccco1 | inactive | inactive | inactive | – | – | – | – | – | – | inactive
6 | O=c1ssc(Cl)c1Cl | 17.8 µM (active) | 61.1 µM (active) | – | – | – | 54.5 µM (active) | inactive | inactive | – | 17.4 µM (active)
7 | CC(C)(C)C(O)C(Oc1ccc(-c2ccccc2)cc1)n1cncn1 (stereo unspecified) | inactive | inactive | – | inactive | – | inactive | – | inactive | 54.5 µM (active) | 54.9 µM (active)
8 | COc1ccc(OC)c(C=O)c1 | inactive | inactive | inactive | inactive | – | – | – | – | – | inactive
9 | O=C(Cl)c1ccc(Cl)cc1 | inactive | inactive | inactive | inactive | – | – | – | – | – | inactive
10 | C[C@]12Cc3nonc3C[C@@H]1CC[C@@H]1[C@@H]2CC[C@@]2(C)[C@H]1CC[C@]2(C)O | inactive | inactive | inactive | – | inactive | – | – | inactive | – | 26.8 µM (active)
11 | N#CCCO | inactive | inactive | inactive | inactive | – | – | – | – | – | inactive
12 | Cc1cc(C(F)(C(F)(F)F)C(F)(F)F)ccc1NC(=O)c1cccc(I)c1C(=O)NC(C)(C)CS(C)(=O)=O | inactive | inactive | – | inactive | inactive | – | inactive | inactive | – | –
13 | Oc1ccccc1Br | inactive | inactive | – | inactive | – | inactive | inactive | – | – | inactive
14 | O=[N+]([O-])c1cc([N+](=O)[O-])c2ccccc2c1 | inactive | inactive | – | inactive | inactive | – | 24.3 µM (active) | inactive | – | –
15 | CC(Cc1ccc(C(C)(C)C)cc1)CN1C[C@@H](C)O[C@@H](C)C1 (stereo partly specified) | inactive | inactive | – | inactive | – | inactive | inactive | inactive | inactive | –
16 | O=[N+]([O-])c1ccc(Oc2ccc(C(F)(F)F)cc2[N+](=O)[O-])cc1 | inactive | inactive | – | inactive | inactive | inactive | – | inactive | inactive | inactive
17 | CCOC(=O)OC1=C(c2cc(C)ccc2C)C(=O)NC12CCC(OC)CC2 (stereo unspecified) | inactive | inactive | – | inactive | – | inactive | inactive | – | – | inactive
18 | CC(C)[C@H](C(=O)O[C@H](C#N)c1cccc(Oc2ccccc2)c1)c1ccc(Cl)cc1 | inactive | inactive | inactive | inactive | – | – | – | – | – | inactive
19 | Oc1cccc(-c2ccccc2)c1 | 35.6 µM (active) | inactive | – | inactive | inactive | inactive | 54.5 µM (active) | inactive | inactive | inactive
20 | COS(=O)(=O)c1ccc(C)cc1 | inactive | inactive | inactive | inactive | – | – | – | – | – | inactive
21 | Clc1ccc(CCC(Cn2ccnc2)Sc2c(Cl)cccc2Cl)cc1 (stereo unspecified) | inactive | inactive | – | – | – | inactive | 29.8 µM (active) | – | – | 23.9 µM (active)
22 | CCOP(=S)(OCC)SCCS(=O)(=O)CC | inactive | inactive | inactive | inactive | – | – | – | inactive | – | inactive
23 | CCOP(=S)(OCC)SCS(=O)(=O)CC | inactive | inactive | – | inactive | inactive | inactive | inactive | inactive | – | inactive
24 | CCCN(CC)CC1COC2(CCC(C(C)(C)C)CC2)O1 (stereo unspecified) | inactive | inactive | – | inactive | inactive | inactive | inactive | – | – | inactive
25 | N#Cc1ccccc1N | inactive | inactive | – | inactive | inactive | inactive | inactive | inactive | – | inactive
26 | C[C@@H](Oc1ccc(Cl)cc1Cl)C(=O)O | inactive | inactive | inactive | inactive | inactive | – | – | – | – | inactive
